The source of these data is PubChem BioAssay AID1851 (National Center for Advancing Translational Sciences (NCATS), 2009).

“And” between values parts separate entries of the source, which are not always exact repeats. Equal values may be shown once. Out of some 16,000 compounds screened, about 5,100 (32%) were called active. Not shown: some 25% with an inconclusive outcome. Some of the results follow. Unmarked numbers belong to inactive results. The call rests on the fitted dose curve; in most records, active means well fitted curve in the direction sought with a large enough effect; inconclusive means small, poorly fitted or top-dose-only effect, or effect the other way; inactive means no such curve, though single readings can be large or run the other way.
On the % scale 0 is the no-effect control and ±100 the full control effect.

Sequence of Cytochrome P450 3A4 (Homo sapiens) (P08684 whole entry, looked up): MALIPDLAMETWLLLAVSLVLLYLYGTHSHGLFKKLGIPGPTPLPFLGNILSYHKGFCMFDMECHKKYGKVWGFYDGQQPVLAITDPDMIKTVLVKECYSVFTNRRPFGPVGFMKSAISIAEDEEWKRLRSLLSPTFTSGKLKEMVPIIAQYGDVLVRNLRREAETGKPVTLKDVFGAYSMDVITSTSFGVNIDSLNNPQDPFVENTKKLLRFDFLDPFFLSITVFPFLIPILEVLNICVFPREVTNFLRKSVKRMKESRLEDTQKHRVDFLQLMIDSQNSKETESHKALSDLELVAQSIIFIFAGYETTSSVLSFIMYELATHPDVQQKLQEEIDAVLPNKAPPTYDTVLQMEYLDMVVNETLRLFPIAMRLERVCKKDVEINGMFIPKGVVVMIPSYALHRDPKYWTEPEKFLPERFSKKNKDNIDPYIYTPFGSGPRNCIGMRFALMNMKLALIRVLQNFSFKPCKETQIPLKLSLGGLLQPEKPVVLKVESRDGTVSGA

This experiment concerns the target Cytochrome P450 3A4 (Homo sapiens) (UniProt P08684). Kind of experiment: Cytochrome panel assay with activity outcomes. The conditions noted are these: recombinant CYP, pro-luciferin dealkylation, luminescence, p450-cyp3a4; series mostly up to 57.1 µM; activity, negative = inhibition: at the top concentration.
As for `N#C/C(=C\c1cccs1)C(=O)NCC1CCCO1` (configuration not stated), the “activity, negative = inhibition” value is -2.23%. As for `N#Cc1ccccc1-c1ccc2ncnc(NC3CC3)c2c1`, the AC50 is 2 µM (active). Consider `Cc1ccc(Sc2ccc(NC(=O)c3ccc(S(C)(=O)=O)cc3Cl)cc2)cc1`, for which the “activity, negative = inhibition” value is -22.9%. Same read-out and setting: the result for `O=S(=O)(c1ccccc1)N1CCC2(CC1)CN(c1ncccn1)C2` reads 3.08%.

On to `CCOC(=O)N1CCN(C(=O)C(C)SCc2ccccc2)CC1` (configuration not stated), for which the “activity, negative = inhibition” value is -12.5%. Take `NS(=O)(=O)c1cc2c(cc1Cl)=NC(CCC(=O)O)=NS=2(=O)O`: the activity, negative = inhibition is 15.3% [at 11.4 µM]. In the case of `COCCNc1ncncc1-c1c(C)noc1C`, the half-maximal activity concentration (AC50) was 5.01 µM (active).

Turning to `COc1ccc2nc(NC(=O)C3CCN(S(=O)(=O)c4cccc5nsnc45)CC3)sc2c1`, the AC50 was 14.1 µM (active). `CCc1ccc(N(C(=O)c2csnn2)C(C(=O)NC(C)(C)C)c2ccncc2)cc1` (configuration not stated): the AC50 was 3.98 µM (active).

For the molecule `CCN1CCCCC(=N/O)/C(=N/O)CCCC1`, the activity, negative = inhibition is -9.74% [at 11.4 µM].

For `CN=C1N[C@H](c2ccccc2)N(c2ccccc2)S1`, the AC50 is 31.6 µM (active). The same measure, in the same setting: in the case of `O=C(NCCN1CCN(C(=O)C(c2ccccc2)c2ccccc2)CC1)C(=O)Nc1ccccc1` it was “inactive”. For `O=C(/C=C\NCC(=O)c1ccccc1)c1ccc(F)cc1`, the AC50 was 14.1 µM (active).

As for `COc1ccccc1NC(=O)c1nn(-c2cccc(C(F)(F)F)c2)ccc1=O`, the concentration at half-maximal activity (AC50) was 20 µM (active). As to `Nc1nc(N)nc(CCCc2nc(N)nc(N)n2)n1`, the activity, negative = inhibition was -12.5% [at 11.4 µM]. Turning to `CN(C)c1ccc(-c2nccc(Nc3ccc(F)cc3)n2)cc1`, the AC50 is 12.6 µM (active). `CCCCC(=O)Nc1sc2c(c1C(=O)OCC)CCC(C=O)=C2Cl`: the AC50 is 15.8 µM (active).

As to `Cc1ccc(S(=O)(=O)N[C@H](C(=O)N2CCC(C(=O)NCC(=O)O)CC2)C(C)C)cc1`, the “activity, negative = inhibition” value is -18.8%.

Turning to `CCc1ccc(C2=Nn3c(nnc3-c3cccs3)SC2)cc1`, the concentration at half-maximal activity (AC50) is 25.1 µM (active). `O=C(O)C[C@H]1OCC=C2C[N@@+]3([O-])CC[C@]45c6ccccc6N[C@@H]4[C@@H]1[C@H]2C[C@H]53`: the activity, negative = inhibition was -0.0687% [at 11.4 µM]. Consider `Cc1cccc(-c2noc(-c3cc4ccccc4oc3=O)n2)c1`, for which the concentration at half-maximal activity (AC50) is 8.91 µM (active). Take `CCCCN1CCC(n2c(=O)[nH]c3ccccc32)CC1`: the “activity, negative = inhibition” value was -14.6%. As for `Cc1ccc(C(c2nnnn2CC2CCCO2)N2CCN(C(=O)c3ccco3)CC2)cc1` (configuration not stated), the half-maximal activity concentration (AC50) is 3.55 µM (active). As for `O=C(NCC1CCCO1)c1ccc(CS(=O)(=O)Cc2ccc(F)cc2)o1` (configuration not stated), the “activity, negative = inhibition” value was -19.5%. For the molecule `O=C(NCCNS(=O)(=O)c1ccccc1Cl)c1cc(OCC(F)(F)F)ccc1OCC(F)(F)F`, the concentration at half-maximal activity (AC50) is 25.1 µM (active). As for `CCCCCCCCCn1cc(C(C)=O)c(=O)[nH]c1=O`, the activity, negative = inhibition was -7.53% [at 2.29 µM]. For `COc1ccccc1NC(=O)C1=C(C)Nc2nnnn2C1c1cccc(Br)c1` (configuration not stated), the concentration at half-maximal activity (AC50) is 2.51 µM (active). `CN1CCN(c2nc(-c3cccc(C#N)c3)nc3ccccc23)CC1`: the concentration at half-maximal activity (AC50) is 15.8 µM (active). On the same count and under the same terms, the result for `COc1cccc(Cn2c(NCc3cccnc3)nc3c2c(=O)n(C)c(=O)n3C)c1` reads 3.16 µM (active). For the molecule `CCOC(=O)CCN1C(=O)[C@H]2[C@H]3[C@H](O)[C@H](O)C/C(=N/O[C@@H]4O[C@@H](COC(C)=O)[C@@H](OC(C)=O)[C@@H](OC(C)=O)[C@H]4OC(C)=O)[C@H]3CC[C@@H]2C1=O`, the activity, negative = inhibition is -10.4% [at 11.4 µM]. Turning to `CC(C)CNCC(=O)N1c2ccccc2Sc2ccccc21`, the concentration at half-maximal activity (AC50) was 11.2 µM (active). In the case of `Cn1c(=O)c2c(ncn2CCO)n(C)c1=O`, the AC50 result is “inactive”. The same measure, in the same setting: the result for `C/C(CCC(=O)OC[C@@H]1O[C@H](C#Cc2ccccc2)C=C[C@@H]1Oc1ccc(C)cc1)=N/O[C@@H](C)CN1CCCc2nc(C)c(C)cc21` reads 3.98 µM (active).

As to `CNc1cc(CSC)nc(SCc2ccc(Cl)c(Cl)c2)n1`, the AC50 is 5.01 µM (active). In the case of `CCCSc1cc(N2CCCC2)nc(-c2ccccc2)n1`, the “activity, negative = inhibition” value was -13.5%. On to `O=C(O)[C@@H]1[C@@H]2C[C@H]([C@@H](Br)[C@H]2N2C(=O)CCC2=O)[C@@H]1C(=O)O`, for which the activity, negative = inhibition was 2.42% [at 11.4 µM]. For `CCOc1ccc(C(CC(=O)O)NC(=O)COc2ccccc2)cc1` (configuration not stated), the AC50 entry was “inactive”. Consider `C[C@@H](N1CCOCC1)[C@@](O)(c1ccccc1)c1ccccn1`, for which the activity, negative = inhibition was -13% [at 11.4 µM]. With `COc1ccc(-n2c(=O)c(C)nc3cncnc32)cc1`, the AC50 is 5.01 µM (active). Consider `N#Cc1ccc(CN2CCCC3(CCN(S(=O)(=O)c4ccccc4)CC3)C2)cc1`, for which the AC50 was 3.16 µM (active). On to `CCOC(=O)C[C@@H](C(=O)OCC)[C@@H]1CCCCC1=O`, for which the activity, negative = inhibition is -10.4% [at 11.4 µM]. As for `c1ccc(CCCNc2nnnc3ccccc23)cc1`, the activity, negative = inhibition was -29.6% [at 11.4 µM].

Regarding `CCC(C)(C(=O)NC1CCCC1)N(CC1CCCO1)C(=O)c1ccc2c(c1)OCO2` (configuration not stated), the AC50 is 3.98 µM (active). With `CSc1ccc(NC(=O)NCCN2CCc3ccccc3C2)cc1`, the “activity, negative = inhibition” value was -27.6%.

For `CCSC[C@@H](N)C(=O)O`, the activity, negative = inhibition is -3.53% [at 11.4 µM]. Consider `CC(C)C(=O)Nc1ccc(C(=O)NNC(=O)CCCOc2ccc(Cl)cc2Cl)cc1`, for which the “activity, negative = inhibition” value was -17.2%. In the case of `Cc1ccc(C(=O)NCC2CCCO2)cc1N1CCCC1=O` (configuration not stated), the “activity, negative = inhibition” value is 4.7%. Regarding `CC1(C)Cc2c(C#N)c(SCc3ccccc3)nc(N3CCOCC3)c2CO1`, the AC50 was 25.1 µM (active). As for `CCc1ccc(OCC(=O)Nc2ccc(-c3nc4ccccc4o3)c(O)c2)cc1`, the “activity, negative = inhibition” value is -2.69%. For `COc1ccc(-n2c(=O)c(-c3cccs3)nc3cncnc32)cc1`, the “activity, negative = inhibition” value is -28.3%. Turning to `C/C(=N/OC(=O)c1cccc(Cl)c1)c1nccs1`, the “activity, negative = inhibition” value is 5.02%. Take `O=c1c(-c2cc(F)cc(F)c2)nc2cnc(Oc3ccccc3)nc2n1C1CC1`: the “activity, negative = inhibition” value is -14%.

For the molecule `O=C(NNC(=O)c1ccccc1)C(=O)N1CCCCC1`, the “activity, negative = inhibition” value was 11.6%. `O=C1CCC(c2ccccc2)=NN1c1nc2ccccc2s1`: the activity, negative = inhibition is -23.1% [at 11.4 µM]. As to `CCS(=O)(=O)N1CCCC(C(=O)NCCCOC(C)C)C1` (configuration not stated), the “activity, negative = inhibition” value was -3.86%.

As for `CN1CCN(CN2C(=O)C3C4C=CC(C3C2=O)C2C3C(=O)N(CN5CCN(C)CC5)C(=O)C3C42)CC1` (configuration not stated), the activity, negative = inhibition is -12.9% [at 11.4 µM].

For `O=C(O)[C@H]1[C@H](C(=O)O)[C@H](C(=O)O)C[C@@H]1C(=O)O`, the activity, negative = inhibition is -3.42% [at 11.4 µM].

`CN1CCN(NC(=O)c2ccccc2F)CC1`: the “activity, negative = inhibition” value was 4.34%.

Turning to `CC(C)(C)Cn1nc(-c2ccc(Cl)cc2)c2c(N)ncnc21`, the “activity, negative = inhibition” value is -26.6%. Regarding `CN(C)c1ccc(NC(=O)c2cccc(N3C(=O)C4C5C=CC(C5)C4C3=O)c2)cc1` (configuration not stated), the “activity, negative = inhibition” value is -26%.

In the case of `O=c1c(CCc2ccccc2)nc2cncnc2n1Cc1ccccc1Cl`, the half-maximal activity concentration (AC50) is 15.8 µM (active). Regarding `O=c1cc(-c2ccccc2)oc2cc(O)c(O)c(O)c12`, the half-maximal activity concentration (AC50) was 31.6 µM (active). On to `CCOc1ccc(CC(C(N)=O)C(N)=O)cc1CN(C)C`, for which the activity, negative = inhibition was -4.85% [at 2.29 µM]. On to `O=C(Nc1ncc(Cc2cccc(Cl)c2)s1)C1=NCCN1`, for which the “activity, negative = inhibition” value is -16.4%. As to `Cn1c(-c2ccc(Br)cc2)cnc1NCc1cccnc1`, the half-maximal activity concentration (AC50) was 3.98 µM (active). `COc1ccc(-n2c(=O)c(-c3ccc(Cl)cc3)nc3cnc(N4CCNCC4)nc32)cc1`: the “activity, negative = inhibition” value is -1.14%. As to `CC1(C)SC(=S)N(Cc2ccc3c(c2)OCO3)C1N(O)C(=O)NC1CCCCC1` (configuration not stated), the AC50 is 1.12 µM (active).

Regarding `CCCC(=O)Nc1c2c(nn1-c1ccc(C)cc1C)CSC2`, the AC50 was 7.08 µM (active). In the case of `O=C(CCN1C(=O)C2C3C=CC(C3)C2C1=O)Nc1ccc2ncccc2c1` (configuration not stated), the concentration at half-maximal activity (AC50) – broadly, the concentration giving half of the maximal activity seen – is 2.51 µM (active). For `CC1=C(C(=O)NCCN2CCN(C)CC2)C2(CCC(C)CC2)OC1=O` (configuration not stated), the “activity, negative = inhibition” value was -24.5%. Take `CCCNC(=O)OC[C@@H]1O[C@H](CCO/N=C(\C)CCN2CCCc3nc(C)c(C)cc32)C=C[C@@H]1Oc1ccc(OC)cc1`: the AC50 was 3.98 µM (active). Take `O=C(Nc1ccc(S(=O)(=O)N2CCCCC2)cc1)c1ccc(CN2CCc3ccccc3C2)cc1`: the “activity, negative = inhibition” value is 11.8%. In the case of `O=C(CS(=O)(=O)c1cccc(Cl)c1)Nc1ccccc1Cl`, the AC50 is 6.31 µM (active).

In the case of `CO[C@@H]1COC(=O)[C@H](Cc2ccccc2)NC(=O)C/C=C\[C@@H](C)[C@H](OC)COC(=O)[C@@H](C)NC(=O)C/C=C\[C@H]1C`, the activity, negative = inhibition is -25.2% [at 11.4 µM] and -29.9% [at 11.4 µM]. Consider `CCCc1cc2c(cc1NC(=O)c1ccccc1C)OCO2`, for which the AC50 is 2.51 µM (active). With `Cc1ccccc1-c1nccc(NCCN2CCOCC2)n1`, the AC50 is 25.1 µM (active). For the molecule `COc1cccc(-c2nccc(NCc3cccs3)n2)c1`, the AC50 is 5.01 µM (active).

As to `CN(C)CCCn1c2ccccc2c2cnccc21`, the activity, negative = inhibition was -22.2% [at 11.4 µM]. In the case of `Cc1cc(C)c(O)c(Cc2cccc(Cc3cc(C)cc(C)c3O)c2O)c1`, the activity, negative = inhibition was 6.11% [at 11.4 µM]. On the same count and under the same terms, the result for `O=C1/C(=C\c2ccc(Br)o2)SC(=Nc2ccccc2)N1c1ccccc1` reads -27.8%. In the case of `CC(C)[C@H](NC(=O)OC(C)(C)C)[C@@H](O)CC(=O)OC(C)(C)C`, the activity, negative = inhibition is -23.3% [at 11.4 µM].

Turning to `CC(=O)N[C@H](Cc1ccc(O)cc1)C(=O)O`, the activity, negative = inhibition was -12.2% [at 11.4 µM]. For the molecule `Cc1c(NC(=O)CN2CCN(c3ccccc3)CC2)c(=O)n(-c2ccccc2)n1C`, the “activity, negative = inhibition” value was -14.6%. Regarding `Clc1ccc2c(c1)C1=C(C(c3ccncc3)O2)C(c2ccc(Br)cc2)n2ncnc2N1` (configuration not stated), the AC50 is 2.51 µM (active). Regarding `COc1ccc(C[C@@H]2C(=O)N[C@H](C)C(=O)N(C)[C@@H]3Cc4ccc(cc4)Oc4cc(ccc4O)C[C@H](C(=O)N[C@@H](C)C(=O)N[C@H](C)C(=O)N2C)N(C)C3=O)cc1`, the concentration at half-maximal activity (AC50) was 3.98 µM (active).

Take `COc1ccccc1CNc1ncnc2ccc(-c3cccnc3)cc12`: the half-maximal activity concentration (AC50) is 2 µM (active). On to `c1ccc(CCNc2nnnn2-c2ccccc2)cc1`, for which the “activity, negative = inhibition” value is -3.75% [at 2.29 µM].
